The text below walks through data of PubChem BioAssay (NCI).

Test systems include HCT-15 colon; HT29 colon; SNB-75 CNS; SNB-19 CNS; U251 CNS; PC-3 prostate; SK-MEL-5 melanoma; UACC-62 melanoma; LOX IMVI melanoma; SK-MEL-28 melanoma; SK-MEL-2 melanoma; EKVX NSCLC; SN12C renal; UO-31 renal; TK-10 renal; ACHN renal; CAKI-1 renal; A498 renal; CCRF-CEM leukemia; MOLT-4 leukemia.
Holding throughout (test): NCI-60 one-dose screen, 48 h (100 = growth as untreated, 0 = no growth, -100 = all killed)
Settings in all cases: 10 µM unless noted

Compounds without any hit were thinned out: in the full panel of roughly 83,000, 20% have a hit.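 Percent growth is the endpoint: 0 to 100 indicates growth inhibition (40 means 60% inhibition), 0 means no net growth, and negative values indicate cell death.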 Unmarked numbers belong to inactive results. The source made the active and inactive calls. Rule for the calls: active = growth percent below 10; inactive = the rest.

As to `Cc1nc2sc(C(=O)Nc3ccccc3)c(N)c2cc1C(=O)/C=C/c1ccccc1`, the growth with HCT-15 colon was -32.1% (active); in the assay on HT29 colon, -63.9% (active); in the assay with SNB-75 CNS it was -14% (active); in the assay with SNB-19 CNS, -40.8% (active); with U251 CNS, -71.7% (active); with PC-3 prostate, 6.68% (active). Further, the growth with SK-MEL-5 melanoma is 11.7%; in the assay with UACC-62 melanoma, 0.799% (active); with LOX IMVI melanoma, -80% (active); with SK-MEL-28 melanoma, 30.9%; in the assay with SK-MEL-2 melanoma, 18.4%; with EKVX NSCLC, 43.2%. Further, the growth in the assay on SN12C renal was -27.1% (active); with UO-31 renal, -82.6% (active); in the assay on TK-10 renal it was -18.1% (active); in the assay with ACHN renal, 3.7% (active); in the assay on CAKI-1 renal it was -54.1% (active); in the assay on A498 renal, 9.65% (active). Also, the growth in the assay on CCRF-CEM leukemia is 6.14% (active); with MOLT-4 leukemia, 15.3%.
Turning to `N#CC(C#N)N=Nc1ccc(Cl)cc1Cl`, the growth in the assay on HCT-15 colon is 85%; in the assay with HT29 colon it was 81.8%; with SNB-75 CNS it was 89.3%; in the assay with SNB-19 CNS it was 102%; in the assay with U251 CNS, 106%; in the assay with PC-3 prostate, 78.7%. Further, the growth with SK-MEL-5 melanoma is 99.8%; in the assay on UACC-62 melanoma, 69.6%; with LOX IMVI melanoma, 94.8%; with SK-MEL-28 melanoma it was 70.3%; in the assay with SK-MEL-2 melanoma, 99.9%; with EKVX NSCLC, 99.3%. Also, the growth was 82.9% in the assay with SN12C renal; 57.8% in the assay on UO-31 renal; 90.8% in the assay with TK-10 renal; 58.4% in the assay with ACHN renal; 70.8% in the assay with CAKI-1 renal; 84.7% in the assay with A498 renal. In addition, the growth with CCRF-CEM leukemia is 48.3%; with MOLT-4 leukemia it was 75.5%.
Consider `Cc1ccccc1OCC(O)COc1ccccc1C`, for which the growth is 79.1% in the assay with HCT-15 colon; 103% in the assay with HT29 colon; 112% in the assay with SNB-75 CNS; 94.9% in the assay on SNB-19 CNS; 86.1% in the assay with U251 CNS; 94.8% with PC-3 prostate. The growth with SK-MEL-5 melanoma is 93.6%; in the assay on UACC-62 melanoma it was 81.9%; in the assay on LOX IMVI melanoma, 97.6%; with SK-MEL-28 melanoma it was 101%; in the assay on SK-MEL-2 melanoma it was 102%; in the assay with EKVX NSCLC, 101%. The growth was 83.9% with SN12C renal; 78.9% in the assay on UO-31 renal; 120% in the assay on TK-10 renal; 84.4% in the assay with ACHN renal; 80% in the assay with CAKI-1 renal; 102% in the assay with A498 renal. For the same compound, the growth with CCRF-CEM leukemia was 85.2%; in the assay on MOLT-4 leukemia it was 131%.
With `COc1ccc(C2C(C#N)=C(N)Oc3c2sc2c(Br)cccc32)cc1` (stereo not given), the growth in the assay on HCT-15 colon is 19.1%; in the assay with HT29 colon it was 5% (active); in the assay on SNB-75 CNS, 11.3%; with SNB-19 CNS, 44.8%; in the assay on U251 CNS, 20.4%; in the assay on PC-3 prostate, 25.5%. Further, the growth with SK-MEL-5 melanoma was 29.3%; in the assay with UACC-62 melanoma it was 10.6%; in the assay on LOX IMVI melanoma, 29.2%; in the assay with SK-MEL-28 melanoma it was 59.5%; in the assay with SK-MEL-2 melanoma, 10.9%; in the assay on EKVX NSCLC it was 46.2%. The growth in the assay with SN12C renal is 37.3%; in the assay with UO-31 renal it was 35.9%; in the assay with TK-10 renal it was 50.2%; in the assay with ACHN renal, 54%; in the assay with CAKI-1 renal, 35.9%; with A498 renal it was 27%. The values for the growth in the assay with CCRF-CEM leukemia and in the assay on MOLT-4 leukemia were 12.5% and 12.1%, respectively.
On to `N#C/C(=C\c1ccc(Cl)cc1Cl)C(=O)Nc1ncc(Cc2ccc(Cl)c(Cl)c2)s1`, for which the growth is 37.7% in the assay with HCT-15 colon; 66.3% in the assay with HT29 colon; 97.9% in the assay on SNB-75 CNS; 97.7% in the assay with SNB-19 CNS; 90.9% in the assay with U251 CNS; 79.3% with PC-3 prostate. For the same compound, the growth in the assay with SK-MEL-5 melanoma was 97.8%; with UACC-62 melanoma, 35.2%; in the assay with LOX IMVI melanoma it was 34.4%; with SK-MEL-28 melanoma it was 99.6%; with SK-MEL-2 melanoma, 88.8%; in the assay with EKVX NSCLC it was 96.1%. The growth in the assay with SN12C renal was 92.2%; in the assay on UO-31 renal it was 65.7%; in the assay on TK-10 renal, 80.7%; in the assay on ACHN renal, 47.7%; with CAKI-1 renal, 52.3%; in the assay on A498 renal, 101%. Besides, the growth with CCRF-CEM leukemia is 87.7%; in the assay on MOLT-4 leukemia, 92.9%.
With `COc1ccc2c(c1)c(-c1nonc1-c1c[nH]c3ccc(Br)cc13)cn2C`, the growth is 22.2% with HCT-15 colon; 11.9% in the assay on HT29 colon; 63.3% in the assay with SNB-75 CNS; 52.2% with SNB-19 CNS; 34.9% in the assay with U251 CNS; 43.8% in the assay with PC-3 prostate. In addition, the growth was 57.1% in the assay on SK-MEL-5 melanoma; 38.2% in the assay with UACC-62 melanoma; 22.4% in the assay on LOX IMVI melanoma; 61% in the assay on SK-MEL-28 melanoma; 46.9% in the assay with SK-MEL-2 melanoma; 31.6% with EKVX NSCLC. For the same compound, the growth with SN12C renal is 59.3%; with UO-31 renal, 40.8%; with TK-10 renal it was 58.2%; with ACHN renal, 43.7%; with CAKI-1 renal, 34.3%; in the assay on A498 renal it was 27.4%. Moreover, the growth with CCRF-CEM leukemia was 33.5%; with MOLT-4 leukemia, 17.6%.
As to `C[C@@H](CO)[C@@H]1CC[C@]2(C(=O)N3CCN(C)CC3)CC[C@]3(C)[C@H](CC[C@@H]4[C@@]5(C)CC[C@H](O)C(C)(C)[C@@H]5CC[C@]43C)[C@@H]12`, the growth in the assay on HCT-15 colon is 44.3%; with HT29 colon, 17.6%; in the assay with SNB-75 CNS it was 91.4%; in the assay on SNB-19 CNS it was 68.7%; in the assay on U251 CNS, 24.1%; in the assay with PC-3 prostate, 64.1%. Besides, the growth in the assay with SK-MEL-5 melanoma is 82.9%; with UACC-62 melanoma, 78.3%; in the assay on LOX IMVI melanoma, 38.7%; in the assay on SK-MEL-28 melanoma it was 106%; in the assay with SK-MEL-2 melanoma, 90.1%; in the assay with EKVX NSCLC, 88.4%. The growth with SN12C renal was 71.9%; with UO-31 renal, 64.7%; with TK-10 renal, 113%; in the assay on ACHN renal it was 89.6%; in the assay with CAKI-1 renal, 78.2%; in the assay with A498 renal, 89%. Besides, the growth with CCRF-CEM leukemia is -5.45% (active); in the assay with MOLT-4 leukemia, 39.2%.
`Cc1ncc(C(=O)Nc2ccc(CN3CCN(C)CC3)c(C(F)(F)F)c2)cc1C#Cc1cnc(N)c2ccncc12`: the growth in the assay on HCT-15 colon is -31.8% (active); with HT29 colon, -44.8% (active); with SNB-75 CNS, -67.7% (active); with SNB-19 CNS, -45.6% (active); with U251 CNS, -92.7% (active); in the assay with PC-3 prostate, -50.6% (active). In addition, the growth was -90.8% (active) in the assay on SK-MEL-5 melanoma; -83.8% (active) in the assay with UACC-62 melanoma; -93.3% (active) in the assay with LOX IMVI melanoma; -81.3% (active) with SK-MEL-28 melanoma; -55.8% (active) in the assay with SK-MEL-2 melanoma; -18.9% (active) in the assay on EKVX NSCLC. In addition, the growth with SN12C renal is -26.8% (active); in the assay on UO-31 renal, -42.2% (active); in the assay on TK-10 renal, -59% (active); in the assay on ACHN renal, -64.3% (active); in the assay on CAKI-1 renal, -56.8% (active); in the assay on A498 renal, -90.2% (active). Further, the values for the growth with CCRF-CEM leukemia and with MOLT-4 leukemia were -23.3% (active) and -42.5% (active), respectively.
